# Measurements: ChEMBL document CHEMBL4296182, “CO-ADD screening of NIH NCI Diversity Set V”
# For part of these data: Potency and affinity values are given separately.
# Assays:
# [1] = test system: Staphylococcus aureus; assay: Antibacterial activity against Staphylococcus aureus MRSA ATCC 43300 (CO-ADD:GP_020); MIC in CAMBH media using NBS plates, by Resazurin F(560/590); format: functional; details: Concentration 20 uM, ASSAY_TEST Inhibition of Bacterial Growth, detection method Resazurin, Fluorescence (ex560/em590), MEDIA CAMHB, plate type 384well, CORNING #3640, time 18 hr
# [2] = test system: Acinetobacter baumannii; assay: Antibacterial activity against Acinetobacter baumannii ATCC 19606 (CO-ADD:GN_034); MIC in CAMBH media using NBS plates, by Resazurin F(560/590); format: functional; details: Concentration 20 uM, ASSAY_TEST Inhibition of Bacterial Growth, detection method Resazurin, Fluorescence (ex560/em590), MEDIA CAMHB, plate type 384well, CORNING #3640, time 18 hr
# [3] = test system: Escherichia coli; assay: Antibacterial activity against Escherichia coli ATCC 25922 (CO-ADD:GN_001); MIC in CAMBH media using NBS plates, by Resazurin F(560/590); format: functional; details: Concentration 20 uM, ASSAY_TEST Inhibition of Bacterial Growth, detection method Resazurin, Fluorescence (ex560/em590), MEDIA CAMHB, plate type 384well, CORNING #3640, time 18 hr
# [4] = test system: Klebsiella pneumoniae; details: Concentration 20 uM; ASSAY_TEST Inhibition of Bacterial Growth; detection method Absorption (OD600); MEDIA CAMHB; plate type 384well; NBS; CORNING #3640; time 18 hr
# [5] = test system: Candida albicans; details: 20 µM
# [6] = test system: Cryptococcus neoformans; details: Concentration 20 uM; ASSAY_TEST Inhibition of Fungal Growth; detection method Resazurin; Absorption (OD600-OD570); plate type 384well; NBS; CORNING #3640
compound,measurement,setting,value
O=C(O)c1cc(N2C(=O)C=CC2=O)cc(N2C(=O)C=CC2=O)c1,Inhibition,[1],-1.11%
same,Inhibition,[2],-6.34%
same,Inhibition,[3],5.17%
same,Inhibition,[4],6.14%
same,Inhibition,[5],5.6%
same,Inhibition,[6],-4%
Oc1ccc(/N=N/c2nccs2)c(O)c1,Inhibition,[1],-2.42%
same,Inhibition,[2],12.54%
same,Inhibition,[3],-3.78%
same,Inhibition,[4],17.07%
same,Inhibition,[5],29.2%
same,Inhibition,[6],2.7%
Cn1c(C(=O)c2ccncc2)cc2ccccc21,Inhibition,[1],10.4%
same,Inhibition,[2],13.49%
same,Inhibition,[3],0.36%
same,Inhibition,[4],4.66%
same,Inhibition,[5],5.59%
same,Inhibition,[6],-4.68%
NS(=O)(=O)c1ccc(NC(=S)NC(=O)c2ccco2)cc1,Inhibition,[1],17.92%
same,Inhibition,[2],4.84%
same,Inhibition,[3],10.07%
same,Inhibition,[4],4.06%
same,Inhibition,[5],1.47%
same,Inhibition,[6],-12.16%
O=C(O)/C(Cc1c[nH]nn1)=N\O,Inhibition,[1],-3.12%
same,Inhibition,[2],-10.75%
same,Inhibition,[3],6.44%
same,Inhibition,[4],7.49%
same,Inhibition,[5],2.24%
same,Inhibition,[6],-5.01%
C(=C\c1ccc(/C=C/c2ccccc2)nn1)/c1ccccc1,Inhibition,[1],12.1%
same,Inhibition,[2],11.6%
same,Inhibition,[3],2.44%
same,Inhibition,[4],18.32%
same,Inhibition,[5],0.82%
same,Inhibition,[6],-5.49%
Cc1cccc2cc3cccc(C)c3nc12,Inhibition,[1],-5.52%
same,Inhibition,[2],-11.71%
same,Inhibition,[3],-1.48%
same,Inhibition,[4],1.32%
same,Inhibition,[5],0.25%
same,Inhibition,[6],-5.61%
Oc1ccnc(Nc2ccc(Cl)cc2)n1,Inhibition,[1],11.15%
same,Inhibition,[2],-11.5%
same,Inhibition,[3],6.59%
same,Inhibition,[4],-5.88%
same,Inhibition,[5],0.12%
same,Inhibition,[6],-10.08%
Cc1ccc2c(c1)c1ccc3c(c1n2C)C(=O)C=CC3=O,Inhibition,[1],2.62%
same,Inhibition,[2],-23.42%
same,Inhibition,[3],6.78%
same,Inhibition,[4],6.78%
same,Inhibition,[5],22.6%
same,Inhibition,[6],22.59%
C[C@@H]1C[C@H]2OC(=O)[C@@]3(C)CCC[C@@](C)([C@@H]23)[C@@]1(O)CCc1ccoc1,Inhibition,[1],-8.43%
same,Inhibition,[2],-3.35%
same,Inhibition,[3],-14.05%
same,Inhibition,[4],4.6%
same,Inhibition,[5],-0.12%
same,Inhibition,[6],-1.32%
C=C(C)CN1C(=O)C(C)S/C1=N/N=C1/SCC(=O)N1C (stereo not drawn),Inhibition,[1],12.61%
same,Inhibition,[2],8.16%
same,Inhibition,[3],1.61%
same,Inhibition,[4],14.62%
same,Inhibition,[5],6.81%
same,Inhibition,[6],-8.83%
Nc1cc([N+](=O)[O-])ccc1N1C(=O)CCCC1=O,Inhibition,[1],5.36%
same,Inhibition,[2],15.02%
same,Inhibition,[3],-8.9%
same,Inhibition,[4],10.57%
same,Inhibition,[5],7.24%
same,Inhibition,[6],-9.22%
O=C(COc1ccc([N+](=O)[O-])cc1Cl)N1CCOCC1,Inhibition,[1],2.54%
same,Inhibition,[2],4.52%
same,Inhibition,[3],6.72%
same,Inhibition,[4],6.01%
same,Inhibition,[5],-1.21%
same,Inhibition,[6],-16.6%
CCOC(=O)c1c(C)nc(C)c(C(=O)OCC)c1-c1cccnc1,Inhibition,[1],-3.54%
same,Inhibition,[2],13%
same,Inhibition,[3],-4.27%
same,Inhibition,[4],5.06%
same,Inhibition,[5],0.35%
same,Inhibition,[6],-2.16%
Nc1ccccc1C(=O)Nc1ccc(Cl)cc1Cl,Inhibition,[1],13.76%
same,Inhibition,[2],-19.7%
same,Inhibition,[3],13.8%
same,Inhibition,[4],0.81%
same,Inhibition,[5],3.17%
same,Inhibition,[6],-17.52%
CNC1(C(N)=O)CCNCC1,Inhibition,[1],10.6%
same,Inhibition,[2],-11.41%
same,Inhibition,[3],16.83%
same,Inhibition,[4],15.69%
same,Inhibition,[5],-0.33%
same,Inhibition,[6],-6.49%
O=C(Nc1cccc2ccccc12)c1cc2c(cc1Br)OCO2,Inhibition,[1],5.22%
same,Inhibition,[2],3.29%
same,Inhibition,[3],17.42%
same,Inhibition,[4],10.46%
same,Inhibition,[5],2.94%
same,Inhibition,[6],-19.33%
Cc1nc([C@H]2CC[C@H]3[C@@H]4CCC5=CC(=O)CC[C@]5(C)[C@H]4CC[C@]23C)cs1,Inhibition,[1],4.31%
same,Inhibition,[2],15.21%
same,Inhibition,[3],6.81%
same,Inhibition,[4],9.22%
same,Inhibition,[5],2.4%
same,Inhibition,[6],-7.32%
CN1CCN(C(=O)Nc2ccc([N+](=O)[O-])cc2)CC1,Inhibition,[1],7.33%
same,Inhibition,[2],6.21%
same,Inhibition,[3],0.54%
same,Inhibition,[4],6.75%
same,Inhibition,[5],1.28%
same,Inhibition,[6],-7.02%
COc1ccc(Nc2cc(Cl)ccc2C(=O)O)cn1,Inhibition,[1],-1.71%
same,Inhibition,[2],14.76%
same,Inhibition,[3],0%
same,Inhibition,[4],20.74%
same,Inhibition,[5],22.9%
same,Inhibition,[6],-8%
Cc1cc(NC(=O)Nc2cccc3ccccc23)no1,Inhibition,[1],-11.32%
same,Inhibition,[2],-7.4%
same,Inhibition,[3],9.22%
same,Inhibition,[4],-0.15%
same,Inhibition,[5],8.31%
same,Inhibition,[6],-12.19%
Cc1nc2ccc(Cl)cn2c1[N+](=O)[O-],Inhibition,[1],1.58%
same,Inhibition,[2],13.48%
same,Inhibition,[3],-8.75%
same,Inhibition,[4],13.85%
same,Inhibition,[5],5.38%
same,Inhibition,[6],-3.42%
O=c1[nH]c(=S)c2nc(S)n(-c3ccccc3)c2[nH]1,Inhibition,[1],13.04%
same,Inhibition,[2],12.41%
same,Inhibition,[3],5.84%
same,Inhibition,[4],9.43%
same,Inhibition,[5],0.52%
same,Inhibition,[6],-6.47%
CCN(CC)CCNC(=O)c1ccc(NCN2C(=O)NC(c3ccccc3)(c3ccccc3)C2=O)cc1,Inhibition,[1],12.78%
same,Inhibition,[2],-11.12%
same,Inhibition,[3],11.42%
same,Inhibition,[4],8.03%
same,Inhibition,[5],1.74%
same,Inhibition,[6],-3.88%
CCCCc1c(C)nc(S)nc1O,Inhibition,[1],16.17%
same,Inhibition,[2],-14.45%
same,Inhibition,[3],9.4%
same,Inhibition,[4],7.26%
same,Inhibition,[5],2.04%
same,Inhibition,[6],-3.51%
Cc1ccc(-c2nc(-c3nccc4ccccc34)oc2-c2ccccc2)cc1,Inhibition,[1],17.39%
same,Inhibition,[2],5.86%
same,Inhibition,[3],4.4%
same,Inhibition,[4],6.85%
same,Inhibition,[5],18.7%
same,Inhibition,[6],-2.8%
CC(C)c1ncc(CO)n1Cc1c(Cl)cccc1Cl,Inhibition,[1],10.51%
same,Inhibition,[2],3.11%
same,Inhibition,[3],9.5%
same,Inhibition,[4],7.27%
same,Inhibition,[5],0.71%
same,Inhibition,[6],-9.37%
Cc1cc2c(cc1C)NC1=C(O)C(c3cccc(O)c3)OC1=N2 (stereo not drawn),Inhibition,[1],3.69%
same,Inhibition,[2],4.58%
same,Inhibition,[3],-10.78%
same,Inhibition,[4],28.82%
same,Inhibition,[5],3.61%
same,Inhibition,[6],-0.13%
O=C(O)C(c1ccccc1)C1(O)CCCCC1 (stereo not drawn),Inhibition,[1],4.6%
same,Inhibition,[2],-11.34%
same,Inhibition,[3],11.15%
same,Inhibition,[4],5.64%
same,Inhibition,[5],0.92%
same,Inhibition,[6],-11.66%
COc1ccc(/N=N/c2ccc(N)nc2N)cc1,Inhibition,[1],0.3%
same,Inhibition,[2],-8.88%
same,Inhibition,[3],5.08%
same,Inhibition,[4],7.55%
same,Inhibition,[5],4.94%
same,Inhibition,[6],-6.06%
COc1cc(Cl)c(CC(=O)c2c[nH]c3ccccc23)cc1OC,Inhibition,[1],-6.42%
same,Inhibition,[2],2.77%
same,Inhibition,[3],-1.53%
same,Inhibition,[4],5.86%
same,Inhibition,[5],3.17%
same,Inhibition,[6],-1.97%
COc1cc(NC(C)=O)c2ncccc2c1Br,Inhibition,[1],8.44%
same,Inhibition,[2],-11.34%
same,Inhibition,[3],10.55%
same,Inhibition,[4],15.6%
same,Inhibition,[5],6.33%
same,Inhibition,[6],-16.73%
CCC(CNc1cc(OC)cc2cccnc12)NC1CCCCC1 (stereo not drawn),Inhibition,[1],4.02%
same,Inhibition,[2],11.06%
same,Inhibition,[3],4.95%
same,Inhibition,[4],14.97%
same,Inhibition,[5],-0.36%
same,Inhibition,[6],-7.8%
CCCCCCC(C)OC(=O)c1ccccc1C(=O)O (stereo not drawn),Inhibition,[1],12.97%
same,Inhibition,[2],-3.64%
same,Inhibition,[3],-2.32%
same,Inhibition,[4],24.05%
same,Inhibition,[5],18.6%
same,Inhibition,[6],-16.02%
Cc1ccc(C2C=CC(C#N)=CN2Cc2ccccc2)cc1 (stereo not drawn),Inhibition,[1],18.9%
same,Inhibition,[2],-15.76%
same,Inhibition,[3],11.73%
same,Inhibition,[4],11.58%
same,Inhibition,[5],-1.48%
same,Inhibition,[6],-7.94%
CCOC(=O)Nc1ccc(C(=O)/C=C/c2ccccc2)cc1,Inhibition,[1],8.55%
same,Inhibition,[2],3.76%
same,Inhibition,[3],-2.1%
same,Inhibition,[4],17.43%
same,Inhibition,[5],6.26%
same,Inhibition,[6],-5.25%
NC(S)=Nc1cccc(Cl)c1,Inhibition,[1],9.52%
same,Inhibition,[2],-8.51%
same,Inhibition,[3],1.81%
same,Inhibition,[4],0.23%
same,Inhibition,[5],2.81%
same,Inhibition,[6],-2.86%
COc1cc(NCc2ccccc2O)c2ncccc2c1,Inhibition,[1],-0.91%
same,Inhibition,[2],-6.99%
same,Inhibition,[3],7.11%
same,Inhibition,[4],7.53%
same,Inhibition,[5],4.54%
same,Inhibition,[6],-12.51%
